Experimental findings from PubChem BioAssay are described below.

Molecules are shown by their SMILES.

This test in a line: hepatitis C replication reporter changes, two-sided – Huh7 cells, luciferase reporter, HCV replication inhibitor project, primary screen (AID 1109).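 Note: huh7 hepatoma cells harbouring a luciferase neomycin HCV replicon reporter; luciferase luminescence as measure of HCV replicon replication; test concentration not given here.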 Particulars: Huh7 HCV replicon luciferase reporter, 48 h; higher = more signal. (In a reporter assay the amount or activity of a reporter protein is the signal.)
In turn, `COCCOC(=O)N1C(=O)[C@@]2(c3cc(C#CCC(C(=O)OC)C(=O)OC)ccc31)[C@H](c1ccc(OCCO)cc1)N1[C@H](c3ccccc3)[C@H](c3ccccc3)OC(=O)[C@H]1[C@@H]2C(=O)N1CCCCCCC1` returned a z-score of -0.735.

Regarding `Cc1ccc(S[C@]2(C(=O)NCC(F)(F)F)CC(=O)N(C3CCCCC3)[C@@H]2c2ccc(CO)cc2)cc1`, the z-score is -0.759.

`COCCOC(=O)N1C(=O)[C@@]2(c3ccccc31)[C@H](C(N)=O)[C@H]1C(=O)O[C@H](c3ccccc3)[C@H](c3ccccc3)N1[C@@H]2c1ccc(OCCO)cc1` returned a z-score of -1.09.

Compound `C=CCC(OC(C)=O)[C@@H]1[C@@H](N(Cc2ccc(-c3cccc(C(F)(F)F)c3)o2)C(=O)c2cccc3ccccc23)c2cc(OCCCO)ccc2N1C(=O)c1ccc2ccccc2c1` (stereo not given in full) had a z-score of 0.0329.

Compound `COc1ccc(NC(=O)O[C@H]2[C@H](OC(=O)Nc3ccc4c(c3)OCO4)[C@H](OC(=O)Nc3ccc4c(c3)OCO4)[C@@H](OC)O[C@@H]2CO)cc1` showed a z-score of 0.0346.

For `[N-]=[N+]=NCc1ccccc1C[C@]1(C(=O)N2CCOCC2)N=C(c2ccc(OCCCO)cc2)O[C@H]1c1ccccc1CN=[N+]=[N-]`, the z-score was -2.48.

Compound `CCCCC(=C=CC[C@@H](O)c1cccc(OCCO)c1)CCO` came in with a z-score of -0.165.

Turning to `CC(C)C[C@@H]1NC(=O)[C@H]2C[C@@H](C(=O)NCCCCCCNC(=O)CS)[C@@H](c3ccc(O)cc3)N2C1=O`, the z-score is -1.13.

On to `C=CCC(OC(C)=O)[C@@H]1[C@@H](N(Cc2cc3ccccc3o2)C(=O)Cc2ccc(OC)cc2)c2cc(OCCCO)ccc2N1C(=O)Cc1ccc(OC)cc1` (stereo not given in full), for which the z-score came to 0.028.

The compound `COc1ccc([Si](C)(C)[C@H]2[C@H](CCn3cc([C@H](O)c4ccccc4)nn3)O[C@@]3(C(=O)N(c4ccccc4)c4ccccc43)[C@@H]2C)cc1` showed a z-score of -2.91.

The compound `Cc1ccccc1C(O)C1C=CC2C(=O)N(c3ccccc3)C(=O)C2N1Nc1ccccc1F` (stereo not given) displayed a z-score of 1.97.

`C=CC[C@@]1(C(=O)N(C)C)N=C(c2ccc(OCCCO)cc2)O[C@@H]1c1ccccc1` showed a z-score of -0.624.

For `CCCCC(O)C1C=CC2C(=O)N(C)C(=O)C2N1Nc1ccccc1` (stereo not given), the z-score is -0.413.

With `COC(=O)C1=CC(CCCO)=CC(c2ccc(CN3CCCC3)cc2)N(Cc2sc3ccccc3c2Cl)C=C1C(=O)OC` (stereo not given), the z-score is -0.574.

Compound `C=C(/C(=C/C[C@@H](OC(C)=O)c1ccccc1OCCO)c1cc(C(=O)OC)ccc1OC)C(C)C` yielded a z-score of -1.69.

In the case of `CCCC=C(CCC)[C@@H](NC(=O)c1ccccc1)c1ccc(C(=O)OC)cc1`, the z-score is -1.32.

For `COC(=O)[C@@]1(Cc2ccc(OC)cc2)[C@@H]2[C@@H](CC(=O)[C@H]2CC(=O)C(=O)N2CCCC2)CN1C(=O)c1ccccc1`, the z-score is -1.83.

The compound `CCCCCN1CC=CC23O[C@@H]4C=CCOC(=O)[C@@H]4[C@H]2C(=O)N(CCCCCO)[C@@H]3C1=O` (stereo not given in full) came in with a z-score of -0.0591.

`COc1ccc(CCNC(=O)[C@@]2(Sc3ccc(C)cc3)CC(=O)N(Cc3cc(C(F)(F)F)cc(C(F)(F)F)c3)[C@@H]2c2ccc(CO)cc2)cc1` yielded a z-score of -0.146.

In turn, `CN1C(=O)[C@]2(CCC(=O)OC(C)(C)C)N=C(c3ccc(OCCCO)cc3)O[C@@H]2c2ccccc21` yielded a z-score of -2.88.

Regarding `COC(=O)[C@@]1(Cc2ccccc2CN=[N+]=[N-])COC(c2ccc(OCCCO)cc2)=N1`, the z-score is -0.221.

Compound `CCCC[C@H]1OB(O)C[C@H]2C1=C(C)C[C@H]1C(=O)C=CC(=O)[C@H]12` came in with a z-score of -2.52.

`O=C1O[C@H](c2ccccc2)[C@H](c2ccccc2)N2[C@H]1[C@@H](C(=O)NC[C@H](O)c1ccccc1)[C@]1(C(=O)Nc3ccc(C#CCCO)cc31)[C@H]2c1ccccc1OCCO` yielded a z-score of -1.47.

`CCC[C@@H]1[C@@H](Sc2ccccc2)[C@@H](C(=O)O)[C@H](c2ccc(C)cc2)N1S(=O)(=O)c1ccc(C)cc1` displayed a z-score of -1.57.

The compound `CC(C)(C)OC(=O)CC[C@]1(C(=O)N2CCOCC2)N=C(c2ccc(OCCCO)cc2)O[C@H]1c1ccccc1CN=[N+]=[N-]` returned a z-score of -0.229.

Regarding `COC(=O)[C@@]1(Cc2ccc(F)cc2)[C@H]2c3cc(C(=O)N(C)C)n(CCN4CCOCC4)c3C[C@H]2CN1C(=O)c1ccccc1`, the z-score worked out at 0.349.

`O=C1OCCC/C=C\[C@H]2OC34C=CCN(Cc5ccccc5)C(=O)[C@H]3N(CCCCCO)C(=O)[C@@H]4C12` (stereo not given in full) yielded a z-score of -1.06.

`CCOC(=O)C[C@H]1[C@H](OC(=O)c2ccc(C(=O)c3ccccc3)cc2)[C@@H](NC(=O)c2ccc3ccccc3c2)c2cc(OCCCO)ccc2N1C(=O)c1ccc2ccccc2n1` came in with a z-score of -0.415.

`NC(=O)NCC#Cc1ccc2c(c1)[C@]1(C(=O)N2)[C@H](C(=O)Nc2nc3ccccc3s2)[C@H]2C(=O)O[C@H](c3ccccc3)[C@H](c3ccccc3)N2[C@@H]1c1ccc(OCCO)cc1` yielded a z-score of -0.942.

In turn, `CC(C)C(=C=CC[C@@H](O)c1ccccc1OCCO)C[C@@H](O)c1cc(Cl)cc(Cl)c1O` came in with a z-score of -3.27.

Take `COC(=O)[C@@H]1N=C(c2ccc(OCCCO)cc2)O[C@@H]1c1ccccc1CN=[N+]=[N-]`: the z-score was -2.67.

With `COc1cc2c(cc1O)C(C1CC1)N(Cc1ccc([N+](=O)[O-])o1)CC2` (stereo not given), the z-score is -0.498.

The compound `COc1ccc(NN2C(C(O)c3cc(C(F)(F)F)cc(C(F)(F)F)c3)C=CC3C(=O)N(C4CCCCC4)C(=O)C32)cc1` (stereo not given) gave a z-score of -1.79.

In turn, `C=CCC(OC(C)=O)[C@@H]1[C@@H](N(Cc2ccc(-c3ccccc3)cc2)C(=O)c2ccc(-c3ccccc3)cc2)c2cc(OCCCO)ccc2N1C(=O)c1ccc2ccccc2n1` (stereo not given in full) had a z-score of -0.0356.

In turn, `O=C(NCC(F)(F)F)[C@@H]1c2ccccc2C(=O)N(CC23CC4CC(CC(C4)C2)C3)[C@H]1c1ccc(CO)cc1` showed a z-score of -1.83.
